# Screening results as filed in PubChem.
# Chlamy TAG: inducers of TAG accumulation in Chlamydomonas, primary screen, qHTS, Chlamydomonas reinhardtii; Nile Red fluorescence, 72 h; calls only at 10 µM (by protocol); 44,000 tested, 0.84% active; call rule not given here;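 further: hits raise Nile Red signal meaning more stored TAG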
# Starred values were filed as active, the others as inactive; i = inactive; + = active, no number. Many of the other results were omitted from the sample, so hits are more common in it than they were.
SMILES,Chlamy TAG
CCN(CC)CCN1C(=O)C(=O)C(=C(O)c2ccc(F)cc2)C1c1ccc(OC)c(OC)c1 (stereo not given),i
O=C(Nc1ccc2c(c1)OCO2)c1ccc2c(c1)OCO2,i
Cc1oc2cc(O)ccc2c(=O)c1-c1c(F)cccc1Cl,i
C=CCc1ccccc1OCC(O)CN1CCC(C)CC1 (stereo not given),i
COc1ccc(CNCc2ccc(C)cc2C)cc1,i
Cc1ccc(OCCOCCN2CCN(C)CC2)c(I)c1,+
O=C(Nc1ccccc1I)c1cccnc1,i
Oc1ccc(-c2[nH]ncc2-c2ccccc2)c(O)c1,i
COc1ccc(-c2noc(COc3ccc(Br)cc3C)n2)cc1OC,i
CCOc1ccc(Nc2cc(C)nc(N3CCOCC3)n2)cc1,i
O=C(NC1CCN(Cc2ccccc2)CC1)c1ccccc1Br,i
CCc1ccccc1NC(=O)c1ccccc1N(Cc1ccccc1)S(=O)(=O)c1ccccc1,i
Cc1cc(Cl)c(OCCn2ccnc2)c(Br)c1,+
CSC1=NC(C)(C)Cc2ccccc21,i
C=CCNC(=O)c1ccc(C(=O)c2cc(OC)ccc2OC)cc1,i
O=C(Nc1ccc(Cl)cc1Cl)c1ccc(NC(=O)c2ccco2)cc1,i
CC12CC3(C)CC(C)(C1)CC(NC(=O)Nc1nccs1)(C2)C3,i
COc1ccccc1NC(=O)c1ccc2c(c1)C(=O)N(C1CCCCC1)C2=O,i
Cc1n[nH]c(C)c1NC(=O)c1ccc(Cl)cc1Cl,i
CC(C)c1ccc(CN(C)C2CCN(C)CC2)cc1,i
O=C(Nc1cccc([N+](=O)[O-])c1)c1ccccc1Cl,i
Fc1ccccc1CSc1nc2ncccc2[nH]1,i
CS(=O)(=O)N(CC(N)=O)c1ccccc1F,i
CC(C)CNC(=O)C1CCN(Cc2ccccc2Cl)CC1,i
Cc1cc(C)c(OCCCN2CCCC2)c(C)c1,i
SMILES,Chlamy TAG
OC(CNCCc1ccccc1)c1ccccc1 (stereo not given),+
C=CCc1cc(OC)ccc1OCCCCn1ccnc1,i
CS(=O)(=O)N1CCN(C2C3CC4CC(C3)CC2C4)CC1 (stereo not given),+
Clc1ccc(OCCn2ccnc2)c(Cl)c1,i
O=C(C(F)F)N(Cc1ccccc1)Cc1ccccc1,i
O=C(Nc1ccc(Cl)cc1Cl)c1ccccc1,i
CCN(CC)CCN(C)Cc1cc(I)c(O)c(OC)c1,i
Cc1cccc(NC(=O)c2ccc(C)cc2Cl)c1,i
O=C(Nc1ccc(F)c(Cl)c1)c1ccccc1Br,i
COc1ccc(C(=O)Nc2ccccn2)cc1[N+](=O)[O-],i
COc1ccc(Nc2nc(N)nc(CN3CCCCCC3)n2)cc1,i
Cc1c(O)ccc2c(=O)c(-c3nc4ccccc4s3)c(C(C)C)oc12,i
NC(=O)C1CCN(CC2CC3C=CC2C3)CC1 (stereo not given),i
CN(CC(O)COCc1ccc2c(c1)OCO2)C1CCCCC1 (stereo not given),i
C1=CC2CC1CC2CN1CCN(C2CCC(c3ccccc3)CC2)CC1 (stereo not given),+
O=[N+]([O-])c1ccccc1CN1CCN(CC2CC=CCC2)CC1 (stereo not given),i
O=C(Nc1cccnc1)c1ccc(S(=O)(=O)c2ccc(Cl)cc2)cc1,+
CCS(=O)(=O)N1CCN(C2CCCCCCC2)CC1,+
Cc1c(NS(=O)(=O)c2cccs2)c(=O)n(-c2ccccc2)n1C,i
Clc1cc(Br)ccc1OCCOCCN1CCOCC1,+
O=C(COc1ccc(Br)cc1)NC1CCCC1,i
COc1cccc(N2CCN(Cc3ccco3)CC2)c1,i
CCN(CC)C(=O)c1ccc(S(=O)(=O)c2ccc(Cl)c(Cl)c2)cc1,i
CCc1cccc(OCC(=O)Nc2cc(OC)c(OC)cc2C(=O)O)c1,+
CCC(C)c1ccccc1OCCN1CCCC1 (stereo not given),i
SMILES,Chlamy TAG
COc1cc(CN2CCN(c3ccccn3)CC2)cc(OC)c1,i
Nc1nc(-c2c(F)cccc2F)cs1,i
COc1cc(OC)cc(C(=O)N2CCN(c3ccccn3)CC2)c1,i
O=C(NCC1CCCO1)c1cc(-c2ccc3c(c2)OCO3)nc2ccccc12 (stereo not given),+
Cc1ccc(S(=O)(=O)Nc2ccc(C(=O)CC(=O)Nc3ccccc3)cc2)cc1,i
Nc1nc(Oc2ccccc2)c(I)c(=O)[nH]1,i
O=C(NC1CCN(Cc2ccccc2)CC1)c1ccc(Cl)cc1Cl,+
CNCC(=O)NC12CC3CC(CC(C3)C1)C2,i
